Data reported in paper PMC7862700, “An all-to-all approach to the identification of sequence-specific readers for epigenetic DNA modifications on cytosine”.

What was measured:
Assay in all cases: DAPPL (digital affinity profiling via proximity ligation, sequencing); 10 mM Tris-HCl pH 7.5, 50 mM NaCl, 1 mM DTT, 4% glycerol, room temperature, 30 min; GST-TFs on glutathione beads, 16-mer random dsDNA library, 0.1% formaldehyde crosslink after washing; high values mean tight binding
Details in all cases: protein: recombinant; tags: N-terminal GST; dsDNA, one strand shown
FLI1 = molecular target: T1, FLI1 (Homo sapiens, UniProt Q01543 1-452)
T1 sequence: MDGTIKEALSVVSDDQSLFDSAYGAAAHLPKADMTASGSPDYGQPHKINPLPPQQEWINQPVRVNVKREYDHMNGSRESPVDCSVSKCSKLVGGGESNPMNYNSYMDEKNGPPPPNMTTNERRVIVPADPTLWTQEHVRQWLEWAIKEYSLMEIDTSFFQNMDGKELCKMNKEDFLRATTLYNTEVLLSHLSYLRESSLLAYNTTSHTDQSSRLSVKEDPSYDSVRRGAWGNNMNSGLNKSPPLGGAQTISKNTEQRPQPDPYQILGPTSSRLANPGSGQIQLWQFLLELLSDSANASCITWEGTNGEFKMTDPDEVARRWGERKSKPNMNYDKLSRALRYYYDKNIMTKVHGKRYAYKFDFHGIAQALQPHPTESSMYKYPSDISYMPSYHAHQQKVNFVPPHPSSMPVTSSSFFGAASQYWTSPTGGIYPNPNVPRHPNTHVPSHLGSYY
Outline: (§1)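 Yeast served to express human transcription factors as GST fusions, which were then captured on glutathione beads and labelled with DNA barcodes. Pooled with a tag-only sample, they were incubated with 200 nmole of a 16-mer random double-stranded DNA library for 30 min at room temperature in Tris/NaCl/DTT/glycerol buffer, washed, crosslinked with 0.1% formaldehyde, ligated by proximity, amplified by PCR and sequenced. Dividing each hexamer's read frequency for a factor by its frequency for the tag-only sample gives the binding signal.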

ELK1 = molecular target: T2, ELK1 (Homo sapiens, UniProt P19419 1-428)
T2 sequence: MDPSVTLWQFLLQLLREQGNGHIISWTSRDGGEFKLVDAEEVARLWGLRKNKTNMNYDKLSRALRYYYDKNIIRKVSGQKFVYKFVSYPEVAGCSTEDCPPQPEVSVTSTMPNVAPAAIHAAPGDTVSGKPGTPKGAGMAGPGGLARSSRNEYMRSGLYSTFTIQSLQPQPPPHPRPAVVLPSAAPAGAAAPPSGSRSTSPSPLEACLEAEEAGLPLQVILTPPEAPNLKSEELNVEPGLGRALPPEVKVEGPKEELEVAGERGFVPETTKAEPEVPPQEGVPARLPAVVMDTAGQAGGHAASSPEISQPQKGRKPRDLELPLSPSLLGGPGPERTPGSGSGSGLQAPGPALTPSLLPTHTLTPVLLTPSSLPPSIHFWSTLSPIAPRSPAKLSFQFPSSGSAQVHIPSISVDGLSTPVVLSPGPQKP
Outline: as §1

GABPA = molecular target: T3, GABPA (Homo sapiens, UniProt Q06546 1-454)
T3 sequence: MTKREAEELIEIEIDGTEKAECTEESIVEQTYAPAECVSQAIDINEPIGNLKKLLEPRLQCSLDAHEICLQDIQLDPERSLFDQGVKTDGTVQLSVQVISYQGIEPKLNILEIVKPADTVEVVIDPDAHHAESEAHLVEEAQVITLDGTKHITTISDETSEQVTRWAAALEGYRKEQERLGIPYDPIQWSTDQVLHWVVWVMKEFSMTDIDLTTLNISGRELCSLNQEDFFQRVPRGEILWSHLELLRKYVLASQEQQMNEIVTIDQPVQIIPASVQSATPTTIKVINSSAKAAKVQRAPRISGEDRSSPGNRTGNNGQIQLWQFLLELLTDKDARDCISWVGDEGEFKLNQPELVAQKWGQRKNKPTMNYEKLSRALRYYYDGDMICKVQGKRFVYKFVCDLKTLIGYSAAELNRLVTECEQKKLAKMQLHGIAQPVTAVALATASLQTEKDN
Outline: as §1

ERG = molecular target: T4, ERG (Homo sapiens, UniProt P11308 1-479)
T4 sequence: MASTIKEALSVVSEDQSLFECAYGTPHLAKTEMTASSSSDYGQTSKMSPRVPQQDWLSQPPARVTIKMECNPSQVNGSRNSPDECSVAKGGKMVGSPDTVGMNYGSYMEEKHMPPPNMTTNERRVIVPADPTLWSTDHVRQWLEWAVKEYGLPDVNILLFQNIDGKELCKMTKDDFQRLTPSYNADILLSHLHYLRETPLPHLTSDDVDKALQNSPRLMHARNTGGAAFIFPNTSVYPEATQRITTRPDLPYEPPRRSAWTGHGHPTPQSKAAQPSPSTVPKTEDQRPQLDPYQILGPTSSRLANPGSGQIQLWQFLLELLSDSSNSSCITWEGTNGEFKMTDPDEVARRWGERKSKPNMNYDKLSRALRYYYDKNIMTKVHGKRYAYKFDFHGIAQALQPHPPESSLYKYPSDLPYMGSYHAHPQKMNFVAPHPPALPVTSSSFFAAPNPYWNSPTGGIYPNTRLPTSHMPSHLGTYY
Outline: as §1

ELF1 = ELF1 (Homo sapiens, UniProt P32519 1-619)
Outline: as §1

EHF = molecular target: T5, EHF (Homo sapiens, UniProt Q9NZC4 1-300)
T5 sequence: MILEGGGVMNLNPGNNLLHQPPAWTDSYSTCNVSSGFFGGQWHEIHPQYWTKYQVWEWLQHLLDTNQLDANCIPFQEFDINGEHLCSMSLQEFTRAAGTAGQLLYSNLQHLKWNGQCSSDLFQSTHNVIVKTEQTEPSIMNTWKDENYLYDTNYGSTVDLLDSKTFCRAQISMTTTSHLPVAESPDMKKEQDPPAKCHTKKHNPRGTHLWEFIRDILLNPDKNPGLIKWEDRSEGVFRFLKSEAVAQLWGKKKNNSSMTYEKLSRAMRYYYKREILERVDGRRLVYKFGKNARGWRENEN
Outline: as §1

SPIB = SPIB (Homo sapiens, UniProt Q01892 1-262)
Outline: as §1

ELK3 = molecular target: T6, ELK3 (Homo sapiens, UniProt P41970 1-407)
T6 sequence: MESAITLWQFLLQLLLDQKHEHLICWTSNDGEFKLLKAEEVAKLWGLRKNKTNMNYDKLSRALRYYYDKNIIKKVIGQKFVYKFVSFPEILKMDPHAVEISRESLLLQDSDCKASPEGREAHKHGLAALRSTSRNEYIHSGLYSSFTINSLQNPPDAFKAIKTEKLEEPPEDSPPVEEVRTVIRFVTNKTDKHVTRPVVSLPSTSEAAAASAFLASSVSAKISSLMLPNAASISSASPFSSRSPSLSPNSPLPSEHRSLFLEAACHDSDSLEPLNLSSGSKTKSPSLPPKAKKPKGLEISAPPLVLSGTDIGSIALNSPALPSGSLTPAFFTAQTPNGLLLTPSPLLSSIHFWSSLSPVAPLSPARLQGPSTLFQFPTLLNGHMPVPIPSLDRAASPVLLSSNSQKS
Outline: as §1

SPIC = molecular target: T7, SPIC (Homo sapiens, UniProt Q8N5J4 1-248)
T7 sequence: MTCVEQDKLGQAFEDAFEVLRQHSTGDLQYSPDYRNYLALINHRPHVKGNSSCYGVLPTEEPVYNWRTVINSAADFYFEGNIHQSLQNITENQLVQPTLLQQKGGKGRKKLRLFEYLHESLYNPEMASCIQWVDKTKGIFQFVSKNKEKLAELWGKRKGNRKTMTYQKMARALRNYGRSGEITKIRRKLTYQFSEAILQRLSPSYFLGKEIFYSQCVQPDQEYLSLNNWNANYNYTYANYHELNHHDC
Outline: as §1

ELF4 = ELF4 (Homo sapiens, UniProt Q99607 1-663)
Outline: as §1

Chain of SPIB (Q01892 whole entry): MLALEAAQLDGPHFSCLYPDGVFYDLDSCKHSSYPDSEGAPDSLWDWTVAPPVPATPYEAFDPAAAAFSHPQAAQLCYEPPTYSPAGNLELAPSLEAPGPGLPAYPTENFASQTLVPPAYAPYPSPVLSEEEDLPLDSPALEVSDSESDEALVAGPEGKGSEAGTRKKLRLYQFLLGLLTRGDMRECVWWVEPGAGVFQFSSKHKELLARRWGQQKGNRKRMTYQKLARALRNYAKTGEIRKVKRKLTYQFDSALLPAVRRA
Chain of ELF4 (Q99607 whole entry): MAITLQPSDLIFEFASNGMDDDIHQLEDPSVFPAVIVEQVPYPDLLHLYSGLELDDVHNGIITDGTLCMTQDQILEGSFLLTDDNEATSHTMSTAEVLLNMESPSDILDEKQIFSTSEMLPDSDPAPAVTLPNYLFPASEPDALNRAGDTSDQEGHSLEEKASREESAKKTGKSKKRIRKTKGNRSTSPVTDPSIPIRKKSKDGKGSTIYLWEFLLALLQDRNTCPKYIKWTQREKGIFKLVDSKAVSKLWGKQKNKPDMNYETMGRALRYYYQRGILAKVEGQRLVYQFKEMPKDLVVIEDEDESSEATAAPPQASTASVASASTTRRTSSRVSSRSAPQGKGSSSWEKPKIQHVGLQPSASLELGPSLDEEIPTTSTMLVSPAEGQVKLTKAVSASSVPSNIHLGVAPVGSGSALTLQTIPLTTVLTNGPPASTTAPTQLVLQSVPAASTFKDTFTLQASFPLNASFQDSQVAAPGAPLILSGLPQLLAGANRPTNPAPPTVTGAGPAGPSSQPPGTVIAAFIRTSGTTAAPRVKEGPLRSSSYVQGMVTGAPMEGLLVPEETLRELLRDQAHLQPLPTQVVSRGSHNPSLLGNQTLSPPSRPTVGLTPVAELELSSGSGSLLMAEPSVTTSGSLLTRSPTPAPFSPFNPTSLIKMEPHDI
Chain of ELF1 (P32519 whole entry): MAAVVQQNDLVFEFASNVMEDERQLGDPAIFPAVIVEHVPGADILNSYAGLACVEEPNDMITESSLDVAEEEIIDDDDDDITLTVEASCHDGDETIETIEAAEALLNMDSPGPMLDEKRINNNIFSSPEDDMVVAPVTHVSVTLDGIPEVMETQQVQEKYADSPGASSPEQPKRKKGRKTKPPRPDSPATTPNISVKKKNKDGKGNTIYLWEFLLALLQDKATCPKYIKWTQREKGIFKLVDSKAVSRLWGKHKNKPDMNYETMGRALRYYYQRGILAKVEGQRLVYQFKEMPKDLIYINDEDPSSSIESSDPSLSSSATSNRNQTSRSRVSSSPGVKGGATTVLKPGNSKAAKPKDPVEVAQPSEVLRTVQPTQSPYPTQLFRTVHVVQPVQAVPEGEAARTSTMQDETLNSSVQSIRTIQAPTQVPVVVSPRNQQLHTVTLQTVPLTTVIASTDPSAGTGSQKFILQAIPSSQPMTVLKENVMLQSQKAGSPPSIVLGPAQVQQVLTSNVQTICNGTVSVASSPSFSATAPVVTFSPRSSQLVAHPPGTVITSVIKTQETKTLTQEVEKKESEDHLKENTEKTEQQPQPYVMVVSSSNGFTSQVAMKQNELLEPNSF

ACCCCT was tested, and the binding signal (FLI1) was 1.11 fold enrichment (6-mer frequency, TF over GST control), the binding signal (ELK1) was 1.07 fold enrichment (6-mer frequency, TF over GST control) and the binding signal (GABPA) was 1.04 fold enrichment (6-mer frequency, TF over GST control). The binding signal (ERG) was 1.01 fold enrichment (6-mer frequency, TF over GST control), the binding signal (ELF1) was 1.16 fold enrichment (6-mer frequency, TF over GST control) and the binding signal (EHF) was 1.09 fold enrichment (6-mer frequency, TF over GST control). The binding signal (SPIB) was 1.08 fold enrichment (6-mer frequency, TF over GST control), the binding signal (ELK3) was 1.08 fold enrichment (6-mer frequency, TF over GST control) and the binding signal (SPIC) was 1.05 fold enrichment (6-mer frequency, TF over GST control). The binding signal (ELF4) was 1.09 fold enrichment (6-mer frequency, TF over GST control).
